Screening results (PubChem)
ASM inhibitor: blocks human secretory acid sphingomyelinase | placental ASM, HMU-PC fluorogenic substrate, 60 min | Potency, µM (highest dose often 57.5 µM), for the others: top-dose activity change, negative = inhibition, hits mostly inhibitors | 340,000 compounds, 0.006% hits | AID 504937; also: potency is read from the fitted curve at half-maximal effect
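Fluorogenic HMU-PC substrate (9 uM final) is turned over by placental ASM in 60 min at 37 C after a 10 min compound preincubation. Reaction ended by alkaline stop (pH 10), with fluorescence read at 386/447 nm.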
ClpP mod: qHTS Assay for Activators of ClpP; 340,000 compounds, 1.9% hits; AID 651965, 2013; ATP-dependent Clp protease proteolytic subunit (Bacillus subtilis (strain 168)), P80244; purified B. subtilis ClpP, FRET peptide cleavage, 20 min; Potency, µM (doses to about 57.5 µM), for inactives: at the highest dose activity change, negative = active; active = well fitted falling curve with a large enough effect; inconclusive = small, poorly fitted or top-dose-only effect; inactive = no such curve, though single readings can be large or run the other way; also: potency is read from the fitted curve at half-maximal effect; the source files actives as falling curves though it sought activators and does not explain the sign; nearly all actives have a fitted effect of over 65% in size
Target sequence (P80244 whole entry, looked up): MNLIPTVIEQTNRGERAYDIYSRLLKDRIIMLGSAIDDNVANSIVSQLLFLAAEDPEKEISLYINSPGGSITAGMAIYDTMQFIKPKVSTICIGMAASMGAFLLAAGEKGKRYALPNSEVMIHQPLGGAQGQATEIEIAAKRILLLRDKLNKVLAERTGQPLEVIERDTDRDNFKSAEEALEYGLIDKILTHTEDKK
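Purified B. subtilis ClpP, 10 microg/mL final in Tris/HCl pH8 with KCl, BSA, glycerol and Tween-20, cleaved an Abz/nitrotyrosine-quenched decapeptide. Fluorescence (ex 320, em 430) was read at 0 and 20 min at room temperature. Delta was normalized to 5.8 microM ADEP and DMSO/no-enzyme controls.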
LDHA inh: blocks human lactate dehydrogenase A; purified LDHA, NADH/diaphorase-resazurin fluorescence; stronger effect = lower value; activity change, % (values are at about 110 or 230 µM); 480,000 compounds, 0.15% hits; AID 1347041; in the data active = activity change below about -30%; inconclusive = mostly about -25% to -30%;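 also: plate controls were DMSO wells for no effect and wells without enzyme for full effect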
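Resorufin fluorescence (ex540/em590), read at 0 and 20 min after diaphorase/resazurin addition, reports the NADH left after a 5 min room-temperature reaction of 2 nM human LDH5 with 0.06 mM NADH and 0.2 mM pyruvate.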
Mito fusion yeast: mitochondrial division inhibition or fusion activation. S. cerevisiae fusion-defective mutant growth rescue, CellTiterGlo 48 h. Potency, µM (series often up to 46.1 µM), inactives show at the top dose growth rescue (activation), most hits filed as activators. 320,000 compounds, 0.23% hits; also: potency is read from the fitted curve at half-maximal effect; % of control where 0% means no effect; nearly all actives have a fitted effect of over 45% in size
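Yeast fusion mutant, YPEG (non-fermentable carbon), compound, 48 h at 37C non-permissive; CellTiterGlo added, 10 min RT, luminescence read. Rescued growth = division inhibition.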
RGS4 inhibitor: human RGS4 inhibition; P49798; Transcreener GDP fluorescence polarization, RGS4-accelerated GTP hydrolysis; Potency, µM (titrated, usually from 114 µM), for the others: at the highest dose activity change, negative = inhibition, hits mostly inhibitors; 390,000 compounds, 0.039% hits; AID 504845; also: potency is read from the fitted curve at half-maximal effect; % is scaled to controls: 0 for no effect and ±100 for the full control effect; nearly all actives have a fitted effect of over 75% in size
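MLSMR compounds (23 nl, pin-transferred) preincubated 10 min at room temperature with a 500nM (2x) first reagent, then RGS4 at 900nM (2x) plus Transcreener GDP mix added; fluorescence polarization (620/688 nm) read before and after 90 min at 30 °C.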
mIDH1 inhibitor: inhibitors of human mutant IDH1 R132H; O75874; IDH1-R132H enzyme, NADPH consumption, diaphorase/resazurin fluorescence; Potency, µM (doses to about 76.6 µM), inactives show at the top dose activity change, negative = inhibition, hits mostly inhibitors; 390,000 compounds, 0.093% hits; also: potency is read from the fitted curve at half-maximal effect; % is scaled to controls: 0 for no effect and ±100 for the full control effect; nearly all actives have a fitted effect of over 65% in size
Target sequence (O75874 whole entry R132H, stated change not applied): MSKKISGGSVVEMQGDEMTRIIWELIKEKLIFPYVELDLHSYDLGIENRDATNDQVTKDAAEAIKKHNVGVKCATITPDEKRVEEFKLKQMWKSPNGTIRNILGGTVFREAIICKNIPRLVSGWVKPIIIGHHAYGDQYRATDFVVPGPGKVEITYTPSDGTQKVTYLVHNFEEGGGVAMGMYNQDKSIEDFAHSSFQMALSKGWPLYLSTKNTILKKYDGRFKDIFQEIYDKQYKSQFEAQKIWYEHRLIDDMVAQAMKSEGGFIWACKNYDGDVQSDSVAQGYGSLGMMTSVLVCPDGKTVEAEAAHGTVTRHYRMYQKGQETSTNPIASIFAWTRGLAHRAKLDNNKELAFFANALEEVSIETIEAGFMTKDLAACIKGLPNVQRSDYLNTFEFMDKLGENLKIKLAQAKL
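IDH1-R132H (0.5 ug/mL) preincubated 30 min with compound, then NADPH (0.016 mM) and alpha-KG (2 mM) added; 80 min at RT, pH 7.5. Remaining NADPH coupled via diaphorase/resazurin to fluorescence (540/590 nm); concentration-response curves normalized to no-enzyme control.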
* = called active by the depositor; i = inactive; ? = inconclusive; nt = no result shown; [ ] = remark or other dose. This is one part of a sample in which hits are shown more often than they occur. Unless noted, calls follow the shape of the dose curve; as a rule, active = well fitted curve in the direction sought with a large enough effect; inconclusive = small, poorly fitted or top-dose-only effect, or another doubt; inactive = no such curve, though single readings can be large; an effect the other way counts as inactive or inconclusive.

SMILES	ASM inhibitor	ClpP mod	LDHA inh	Mito fusion yeast	RGS4 inhibitor	mIDH1 inhibitor
OCc1cn(-c2ccccc2)nc1-c1ccc(-c2nn(-c3ccccc3)cc2CO)cc1	-24%	28µM*	-10	0%	12%	6%
c1ccc(-c2cc3c(N4CCOCC4)ncnc3s2)cc1	5%	28µM*	2	-2%	16%	1%
O=C(/C=C/c1ccc(Oc2ccccc2)cc1)c1ccc(N2CCOCC2)cc1	nt	nt	-7	nt	nt	nt
Cc1cccn2c(=O)c3cc(C#N)c(=O)n(Cc4cccnc4)c3nc12	i	2.8µM*	-6	-3%	42%	-3%
CC1CCN(C2CCN(S(=O)(=O)c3ccc(C(F)(F)F)cc3)CC2)CC1	6%	nt	-5	11µM*	38%	2%
COc1ccc(-c2cc(=O)oc3cc(OC(C)C(=O)O)ccc23)cc1 (stereo not drawn)	-3%	?	2	-1%	-13%	1%
O=C(Nc1cc(Sc2ccccn2)cc([N+](=O)[O-])c1)c1cccc(Cl)c1	-15%	-3%	-5	16µM*	-7%	10%
CNc1c(NC(=O)c2cccc(F)c2)c(=O)oc2ccccc12	nt	nt	-13	nt	nt	nt
COc1ccc(NC(=O)c2cnn(-c3ccc(C)cc3)c2-n2cccc2)cc1OC	nt	nt	0	nt	nt	nt
Cc1cc(N2CCOCC2)nc2ccc(NC(=O)CCC(=O)N3CCC(C)CC3)cc12	434%	28µM*	3	1%	27%	2%
COc1cccc(CSc2nc3n(n2)C(c2ccccc2C)C(C(=O)Nc2ccccc2OC)=C(C)N3)c1 (stereo not drawn)	nt	?	-5	nt	8%	31%
CCSc1nc2c(c(=O)[nH]1)C(c1ccc(C)cc1)C1=C(CCCC1=O)N2 (stereo not drawn)	11%	nt	-6	-4%	3%	1%
Cc1ccc(NC(CNS(=O)(=O)c2ccc(Cl)cc2)c2ccccc2)cc1 (stereo not drawn)	-13%	3%	2	-6%	-20%	-3%
CCOC(=O)Cn1c(C)nc2c(C(=O)OCC)sc(C)c2c1=O	2%	32µM*	0	-4%	-10%	2%
COCCN1C(=O)C(=O)/C(=C(/O)c2ccc3c(c2)OCCO3)C1c1ccc(C(=O)OC)cc1 (stereo not drawn)	2%	-11%	-2	-6%	0%	-2%
Cc1ccccc1C(=O)Nc1cccc(-c2nc3cccnc3s2)c1	nt	?	-18	nt	25%	2%
Cn1c(C=C(C#N)C#N)ccc1-c1ccc(Br)cc1	nt	nt	-3	nt	nt	nt
C=C(C)c1cccc(C(C)(C)NC(=O)N2CCN(c3ccc(OC)cc3)CC2)c1	-3%	32µM*	-2	-4%	-24%	1%
CN(Cc1ccccc1)C(=O)COC(=O)c1ccc2ccccc2n1	0%	2%	-5	2%	-21%	-2%
O=C(Cn1c(-c2ccco2)nc2ccccc21)N1CCCCC1	4%	16µM*	-2	-1%	3%	10%
CS(=O)(=O)N1CCC(C(=O)Nc2ccccc2SC2CCCC2)CC1	nt	nt	0	nt	nt	nt
O=C(N/N=C/c1cc([N+](=O)[O-])ccc1O)Nc1ccccc1	-11%	nt	8	-6%	-30%	7%
Cc1ccc(C)c(NC(=S)Nc2cccc3cnccc23)c1	1%	nt	45	0%	?	24%
CC(C)(C)OCC(O)CN(CCO)CC(O)Cn1ccc2ccccc21 (stereo not drawn)	nt	nt	7	nt	nt	nt
CCOC(=O)C1CCN(CC(C)(C)NS(=O)(=O)c2ccc(C)cc2)CC1	-1%	-1%	-8	3.5µM*	-14%	-10%
SMILES	ASM inhibitor	ClpP mod	LDHA inh	Mito fusion yeast	RGS4 inhibitor	mIDH1 inhibitor
Cc1cccn2c(=O)c3cc(C(=O)NCCc4ccccc4)c(=N)n(CCCn4ccnc4)c3nc12	492%	18µM*	-3	-1%	-14%	2%
CC1(C)CC(CCN2CCCCC2)(c2cccc(C(F)(F)F)c2)CCO1 (stereo not drawn)	nt	nt	0	nt	nt	nt
COc1ccccc1CNC(=O)CCc1nnc2ccc(NCc3ccc4c(c3)OCO4)nn12	nt	nt	-3	nt	nt	nt
COc1ccc(-n2cccc2/C=C2/NC(=O)N(c3cccc(Cl)c3)C2=O)cc1	11%	25µM*	-15	-7%	0%	2%
CCc1ccc2oc(C(=O)NCc3ccncc3)c(C)c2c1	-1%	28µM*	7	1%	-13%	3%
Cc1oc(-c2ccccc2)nc1CC(=O)N1CCCC(C(F)(F)F)C1 (stereo not drawn)	nt	nt	-4	nt	nt	nt
CC(C(=O)NC1CCCC1)N(C(=O)Cn1nnc(-c2ccc(F)cc2)n1)c1ccccc1F (stereo not drawn)	5%	nt	-3	7.1µM*	-5%	3%
COc1ccc2oc(C(=O)OCC(=O)C34CC5CC(CC(C5)C3)C4)c(C)c2c1	nt	nt	0	nt	nt	nt
COc1cc(C(=O)N(Cc2cccnc2)Cc2cc3cc4c(cc3[nH]c2=O)OCCO4)cc(OC)c1OC	76%	28µM*	8	3%	-35%	0%
COc1ccc(N2CN(CCCN(C)C)Cn3c2nc(C)c(C)c3=O)cc1	nt	nt	0	nt	nt	nt
COc1ccc(CCNc2oc(-c3ccco3)nc2C#N)cc1	-1%	28µM*	0	5%	13%	3%
CCOc1ccc(N2C(=O)C3C(c4ccccc4)=NN(c4ccccc4)C3C2=O)cc1 (stereo not drawn)	i	11µM*	0	?	5%	9%
CCn1nc(C(=O)N(C)CCOc2cccc(C)c2)c2ccccc2c1=O	nt	nt	1	nt	nt	nt
Cc1cc(C)c(S(=O)(=O)Nc2cc(-c3cn4ccccc4n3)ccc2C)cc1C	nt	5%	2	nt	17%	-4%
COc1ccc(-c2nc(CC(=O)O)cs2)cc1OC	nt	nt	nt	-3%	nt	nt
Cn1c(CNc2ccc(O)cc2)nc2ccccc21	-1%	-5%	-8	-14%	13%	-3%
CCOC(=O)c1c(NC(=O)C2C3C=CC(CC3)C2C(=O)O)sc(C)c1C (stereo not drawn)	2%	28µM*	-5	14%	-4%	5%
O=C(NCc1ccccc1)Nc1cccn(Cc2ccc(F)cc2)c1=O	0%	32µM*	-2	-8%	19%	-4%
C/C=C(/C)C(=O)OC1c2c(ccc3ccc(=O)oc23)OC(C)(C)C1OC(C)=O (stereo not drawn)	-1%	16µM*	1	22%	-26%	4%
